# Source: PubChem BioAssay
# Sampled rows, rich in hits. Any-hit rate of the full collection: about 3.4%.
# HSF1 inhib: HSF1 inhibitors in luciferase reporter cells, primary screen, cell-based, NIH3T3, luminescence; activity change, negative = inhibition, % at 7.5 µM (by protocol); 0.77% of 300,000 active; NIH3T3-HGL HSE-luciferase, MG132-induced, luminescence 8 h; active compounds read low; AID 2098, 2009;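 active = more than half of replicate wells show activity change below -50%, luminescence cut by over half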;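 also: luciferase reports HSF-1 transcriptional activity via heat shock element; 0% = median of DMSO wells and -100% = zero luminescence signal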
# FXN GAA850 act: FXN promoter activators, primary screen, cell-based, luciferase luminescence, HEK293 lucGAA850 | HEK293 lucGAA850 FXN promoter luciferase reporter, 24 h; percent of 10 µM SAHA response | activation, % at 6 µM | 0.56% of 360,000 active;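 active = activation above the average of all compounds screened plus 3 SD, cutoff fixed separately per campaign, cut at about 7.5% in these data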;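 also: 0% = DMSO wells and 100% = 10 µM SAHA wells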
# PG9 Ab binder: binders of HIV-1 gp120 antibody PG9, primary screen, biochemical, TR-FRET; HIV-1 gp120 / PG9 antibody interaction; 0.43% of 360,000 active; TR-FRET gp120-PG9 antibody binding; inhibition, % at 6.7 µM; in the data active = inhibition above about 8.5%
# SMARCA2 activ: SMARCA2 (BRM) function activators, primary screen, cell-based, luminescence, high throughput; MG213 cells, MMTV-luciferase reporter, dexamethasone, overnight; activation, % at 9.1 µM; 1% of 370,000 active; in the data active = activation above about 7.8%;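 also: 0% = vehicle wells and 100% = reference activator wells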
# HSP90 inh: HSP90 inhibitors, primary screen, cell lysate, luminescence; Heat shock protein HSP 90 (rabbit reticulocyte lysate; luciferase refolding); Rabbit reticulocyte lysate, luciferase refolding luminescence, 3 h; 0.91% of 290,000 active; inhibition, % at 5.6 µM; AID 1789, 2009;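 active = inhibition above the screen-wide mean plus 3 SD, computed separately per campaign, cut at about 16% in these data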;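 also: 0% = DMSO wells and 100% = 60 µM geldanamycin wells; inhibitors lower the luminescence because luciferase stays unfolded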
# AI-2 QS modul: Vibrio harveyi AI-2 quorum sensing modulators, primary screen, JMH597 strain, luminescence/OD600 ratio | Vibrio harveyi JMH597 AI-2 luminescence/OD600 ratio, 9 h; active compounds read low; strain lacks LuxN and CqsS sensors; 0 = neutral-control median | activity change, % at 7.5 µM | 0.4% of 300,000 active; in the data active = activity change below about -75%, passing the limit was not always enough;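 also: luminescence divided by OD600 gain over 9 h not by final OD600 alone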
# GAA30 counter: GAA30 FXN promoter activators, confirmation, counter-screen for GAA850 frataxin promoter activator project, cell-based, luminescence, HEK293, lucGAA30, triplicate; shares compounds with FXN GAA850 act; HEK293 lucGAA30 FXN promoter luciferase, 24 h; DMSO = 0%, 5 µM ipriflavone = 100%; activation, % at 6 µM; 66% of 1,900 active; AID 588350, 2011;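 active = mean activation above the mean of solvent-only control wells plus 3 SD, cut at about 22% in these data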;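 also: counterscreen of GAA850 promoter hits where activity marks nonselective or luminescence artifacts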
# FXN GAA850 conf: FXN GAA850 promoter activators in reporter cells, confirmation, cell-based, luminescence, HEK293 lucGAA850, triplicate; shares compounds with FXN GAA850 act; HEK293 lucGAA850 FXN promoter luciferase reporter, 24 h; 100% = activation by SAHA; activation, % at 6 µM; 86% of 1,900 active;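 active = mean activation above a set limit taken from the primary screen, cut at about 8% in these data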;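 also: 0% = DMSO wells and 100% = 10 µM SAHA wells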
# Numbers without * were called inactive; / = no result given.
SMILES,HSF1 inhib,FXN GAA850 act,PG9 Ab binder,SMARCA2 activ,HSP90 inh,AI-2 QS modul,GAA30 counter,FXN GAA850 conf
CCCCCCN1CCN(C2CN(Cc3ccccc3)S(=O)(=O)C2)CC1 (stereo not drawn),/,/,0,-2,/,/,/,/
C=CCNc1sc(C(=O)c2ccccc2)c(N)c1-c1nc2ccccc2s1,11,8.0*,/,/,-9,3,-5,11*
Cc1ccccc1CSc1nsc(N)n1,16,4,/,/,-1,24,/,/
Nc1nn2cc(-c3ccc(Br)cc3)nc2c2ccccc12,15,12*,1,7,2,2,120*,50*
CCOC(=O)[C@]12CCC=C1N(Cc1ccc3c(c1)OCO3)C(=O)[C@H](CC(=O)N1CCC(c3ccccc3)CC1)C2,/,/,0,-4,/,/,/,/
COc1ccccc1-c1ccc2c(c1)C(C)(Cc1ccc(F)c(Cl)c1)C(=O)N2 (stereo not drawn),/,13*,1,-7,/,/,9,8.5*
O=C1CCCC2=C1[C@@]1(O[C@H]3C=CC=CN23)C(=O)N(c2ccccc2)c2ccccc21,/,/,1,3,/,/,/,/
CN1C(=O)C[C@@](C#N)(C(=O)NCCc2ccccc2)[C@H]1c1ccccc1,/,/,/,0,/,/,/,/
COc1cccc(CN2CCC2(C)C(=O)Nc2cccc(Oc3ccccc3)c2)c1F (stereo not drawn),/,-5,1,-4,/,/,/,/
Cc1cccn2c(=O)c3cc(C(=O)NC4CCCCC4)c(=N)n(Cc4ccccc4)c3nc12,7,2,1,-3,2,23,/,/
COC(=O)C1=C(C)N(C)C(=NCc2ccccc2)NC1c1ccc(F)cc1 (stereo not drawn),/,/,-1,-6,/,/,/,/
COc1cc(SC)ccc1C(=O)Nc1ncc(Cl)cc1Cl,18,9.8*,6,2,5,6,119*,41*
CC(NC(=O)COC(=O)[C@@H]1CCCN1S(=O)(=O)c1ccccc1F)C12CC3CC(CC(C3)C1)C2 (stereo partly drawn),-8,8.8*,-2,4,2,31,28*,15*
CCCCN1CC(COc2ccc(OC)cc2)OCCS1(=O)=O (stereo not drawn),/,/,1,-2,/,/,/,/
CCOc1ccc(-n2c(SCC(=O)c3ccc4ccccc4c3)nnc2-c2ccc(OC)cc2)cc1,/,/,/,1,/,/,/,/
CCOC(=O)C1=C(C(=O)OCC)C2N(Cc3ccc(Br)cc3)c3ccccc3[C@@]23C[C@@H](C(=O)OC)N(S(=O)(=O)c2cccs2)C3=N1 (stereo partly drawn),/,/,2,-6,/,/,/,/
COc1ccc(-n2c(SCC(=O)Nc3ccc(Oc4ccccc4)cc3)nnc2-c2ccco2)cc1,/,/,/,-7,/,/,/,/
Cc1ccc(-c2nc(NCc3cccnc3)c3ccccc3n2)cc1,-2,7.7*,0,-1,3,14,30*,13*
COc1cc(OC)cc(-c2cc3cc(F)ccc3cn2)c1,/,8.0*,-1,6,/,/,95*,36*
O=C(C1CCN(c2ncnc3c2sc2cccc(F)c23)CC1)N1CCN(Cc2ccccc2)CC1,/,/,/,-2,/,/,/,/
CCOC(=O)CN1C(=O)N[C@@H](c2cccs2)C(C(=O)OC)=C1C,8,0,-1,-1,/,16,/,/
CCn1c(SCC(=O)Nc2oc(-c3ccccc3)c(-c3ccccc3)c2C#N)nnc1-c1cc(OC)cc(OC)c1,4,13*,/,/,8,14,12,1
Cc1cccc(NC(=O)Nc2cccc(C#N)c2)n1,27,8.0*,1,2,-2,21,90*,70*
CC(=O)N1CCC2(CC1)C/C(=N\NC(=S)Nc1ccccc1C)c1cc(O)ccc1O2,-12,0,0,-2,1,3,/,/
Cn1c(CS(=O)Cc2c(Cl)cccc2Cl)nnc1SCc1c(Cl)cccc1Cl (stereo not drawn),3,10*,0,0,1,27,25*,9.3*
SMILES,HSF1 inhib,FXN GAA850 act,PG9 Ab binder,SMARCA2 activ,HSP90 inh,AI-2 QS modul,GAA30 counter,FXN GAA850 conf
COc1ccc(-n2c(C)cc(C(=O)CCl)c2C)cc1,-5,8.0*,-1,1,4,-87*,-70,31*
C=CCOC(=O)C1=C(C)NC(SCC(=O)Nc2nccs2)=C(C#N)C1c1ccc(Cl)cc1 (stereo not drawn),6,9.6*,0,-7,5,16,14,8.9*
COc1ccccc1N1CCN(CCS(=O)(=O)c2cc(Cl)ccc2Cl)CC1,/,2,-2,-2,/,/,/,/
Cc1ccc(C)c(S(=O)(=O)/N=C2\C=C(NS(=O)(=O)c3ccccc3)C(=O)c3ccccc32)c1,2,1,0,-1,0,18,/,/
O=C(C=C=Nc1ccccc1)C(=O)N=C=Cc1ccccc1,170,8.7*,-1,2,4,-3,27*,29*
OCC[C@H]1C[C@H](O)[C@@H](O)[C@@]2(Cc3ccccc3CO2)O1,/,0,2,-1,/,/,/,/
COc1ccc(-c2cc(C(=O)NC(C)C)no2)cc1,8,8.1*,0,5,6,20,106*,32*
COc1nc(OC)nc(N2CCC(C(=O)NCc3cccc(OC)c3OC)CC2)n1,/,/,/,8,/,/,/,/
Cc1ccc(/C=N/NC(=O)c2cccs2)cc1[N+](=O)[O-],18,8.3*,-3,4,-3,13,103*,42*
CCCCn1cnc2c(SCc3ccccc3F)nc(N)nc21,/,8.3*,-2,5,/,/,57*,25*
COC(=O)[C@]1(C)N[C@H](CN(C)C(=O)Nc2ccc(C)cc2)[C@@H]2C(=O)N(Cc3ccccc3)C(=O)[C@@H]21,/,12*,-1,7,/,/,25*,7
CCOC(=O)c1c(C)nc(-c2ccccc2)nc1N,21,8.0*,2,1,-4,5,131*,39*
